# Bioassay records (PubChem)
# Not all results are given here.
# aSyn UTR act: Activators via SNCA 5'UTR binding, MLPCN; alpha-synuclein 5'UTR reporter, activators screen; activity score, % (tested at 7.5 µM), hits read low; hit rate 7.1% among 300,000; in the data active means activity score below about -60%
# * hit, by the source's call.
SMILES,aSyn UTR act
COc1cccc(-c2cc(C(=O)NC3CCCCC3)no2)c1,-201.5*
Cc1c(C(=O)NCCc2ccccc2)oc2ccccc12,-68.8*
Fc1ccc(NC(=S)Nc2nccs2)cc1,-128.3*
Cc1ccc(Nc2nc(COC(=O)COc3ccc(C=O)cc3)cs2)cc1,-107.4*
N#CCOc1ccccc1/C=C/c1nc2ccccc2c(=O)[nH]1,-115.2*
Cc1ccc(OCC(=O)NCc2ccccn2)c(Br)c1,-104.0*
COC(=O)c1sc(-c2cccs2)cc1N,-85.6*
COc1ccccc1Nc1nc(N)nc(-c2cc3ccccc3o2)n1,-62.1*
O=C(NCC1CCCO1)c1ccc(COc2ccccc2)cc1 (configuration not stated),-77.7*
Clc1cccc(Cl)c1Cn1nnc(N2CCCC2)n1,-64.5*
C/C(=N\Nc1ccccn1)c1ccc(C(C)C)cc1,-132.5*
CCOC(=O)/C(=C/c1ccccc1)NC(=O)c1ccco1,-64.8*
Cc1nc(NC(=S)NC(=O)c2cccs2)ccc1Br,-161.2*
O=C1c2cccc3cccc(c23)C(=O)N1CCc1ccccc1,-245.6*
CN(C)c1ccc(/C=C/c2nc3ccccc3s2)cc1,81.1
Cn1cccc1-c1cc(C(=O)N/N=C/c2cc(Br)ccc2O)[nH]n1,70.5
O=C(NCCc1cnn(-c2ccccc2)c1)c1cc(COc2c(F)cccc2F)on1,-79.6*
Cc1ccc(/C=C/C(=O)Nc2nccs2)o1,-156.8*
c1cn2cc(-c3ccc4c(c3)OCO4)nc2s1,-137.1*
COc1cccc(Nc2nnc(SCC3CCCCO3)s2)c1 (configuration not stated),-76.3*
CCOc1ccc(/C=C2\CCc3ccccc3C2=O)cc1,-170.2*
C/C(=N\OC(=O)Nc1ccccc1)c1ccc(C)cc1,-113.0*
Nc1c(-c2cccc(Cl)c2)cnn1-c1ccccc1,-121.9*
Cc1ccc(C2(C)NC(=O)N(CC(=O)Nc3ccc(-c4nc5ccc(C)cc5s4)cc3)C2=O)cc1 (configuration not stated),-159.8*
Cc1cc(C(=O)NNC(=O)c2ccc(Cl)cc2Cl)c(C)o1,-76.2*
SMILES,aSyn UTR act
CCCOc1cccc(-c2cc(-c3n[nH]c(=S)n3CC)c3ccccc3n2)c1,-71.6*
O=C(Nc1ccc(C(=O)N2CCCCC2)cc1)Nc1cccc(Cl)c1,-81.6*
COc1ccc(Cn2c(-c3ccc(Br)cc3)c[n+]3ccccc23)cc1,-142.6*
Cc1noc(NC(=O)c2ccc(Cl)cc2)c1Cl,-69.8*
COc1ccc(-c2csc(NC(=O)CSc3nc(C)cs3)n2)cc1,-152.9*
O=C(Nc1ccncc1)c1sc2ccccc2c1Cl,-97.2*
O=C(O)c1cnn(-c2nc(-c3ccc(Br)cc3)cs2)c1C(F)(F)F,-96.0*
COC(=O)c1ccc(Nc2cc(C)nc3ccccc23)cc1,64.7
O=C(c1ccccc1)c1c[nH]c2cc3c(cc2c1=O)OCCO3,-67.1*
Cc1cc(C)c2c(c1)/C(=N\N=c1\sc3ccccc3n1C)C(=O)N2,-106.7*
C(=N\Nc1nc(-c2ccccc2)cs1)/c1cccs1,-233.2*
Cc1ccc(/C=N/NC(=O)c2ccc(Br)o2)s1,-110.7*
O=S(=O)(C/C(=C/CO)S(=O)(=O)c1ccccc1)c1ccccc1,-70.8*
CC(C)(C)C1C/C(=C/c2ccccn2)C(=O)/C(=C/c2ccccn2)C1 (configuration not stated),103.3
C=CCc1cccc(/C=C/c2cc(=O)c3ccccc3[nH]2)c1O,-70.8*
N/C(=N\OC(=O)/C=C/c1ccccc1)c1cccnc1,-159.2*
Cc1ccc(C(=O)Nc2ccc(CN3CCS(=O)(=O)CC3)cc2)cc1C,-78.1*
COc1ccc(C2=Nn3c(nnc3-c3ccncc3)SC2)cc1OC,71.8
COc1ccc(C(=O)/C=C/Nc2cc(C)on2)c(OC)c1,-72.3*
O=C(/C=C/c1ccccc1Cl)NC1CCCCC1,-118.6*
CC(C)OC(=O)c1ccc(NC(=O)c2ccco2)cc1,-140.1*
O=C1C=CCC(/C=C/c2ccccc2)O1 (configuration not stated),-104.4*
COC(=O)Cc1c(C)c2ccc(OC(C)C)cc2oc1=O,-156.4*
COC(=O)c1ccc(NC(=O)Nc2ccc(F)cc2)cc1,-140.6*
COc1ccc(NC(=O)/C=C/c2cccc(Br)c2)cn1,-189.6*
SMILES,aSyn UTR act
Cc1cccc(CSc2nnc(-c3ccccn3)n2N)c1,-69.3*
O=C1c2ccccc2C(=O)C12OC2c1ccc(Cl)cc1 (configuration not stated),-72.2*
CSc1cccc(NC(=O)/C=C/c2ccco2)c1,-177.6*
C(=N\N=C\c1ccccc1)/c1ccccc1,-95.7*
CCN(CC)C(=O)C1CC(c2ccc(OC)cc2)=NO1 (configuration not stated),-103.2*
O=C(NC1CCOC1)c1cc(COc2cccc(C(F)(F)F)c2)on1 (configuration not stated),-67.3*
CC(C)c1ccc2c(c1)C1Cc3ccccc3C1N2 (configuration not stated),-195.6*
COc1ccccc1NC(=O)CSc1ccc(-c2ccc(-n3cccn3)cc2)nn1,-112.6*
Cc1ccc(C(=O)Nc2ccc(N3CCN(C)CC3)cc2)c(Cl)c1,-162.5*
COc1ccc(O)c(/C=N/Nc2nc3ccccc3[nH]2)c1,-81.2*
COc1ccc(CNC(=O)Cn2ncn3cccc3c2=O)cc1,-78.3*
O=c1[nH]c2ccccc2nc1CCc1ccccc1,-89.7*
COc1ccc(CNC(=S)Nc2ccc(F)c(Cl)c2)cc1,-109.4*
O=C(Nc1cccc(NC(=O)c2cc([N+](=O)[O-])ccc2Cl)n1)c1cc([N+](=O)[O-])ccc1Cl,48.4
